Our source for the z-score and composite z-score values is PubChem BioAssay.

Structures are written as SMILES. Calls of active or inactive are those of the source.

Assay [1] in a line: E. coli DRC41 culture turbidity changes, primary screen, E. coli filamentation inducer project, strain DRC41, OD650, 48 h (AID 1152).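 Also: E. coli MC1000 strain DRC41 lacking acrAB efflux pump and sulA.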 The conditions noted are these: E. coli DRC41 (acrAB sulA), higher = more signal, called active from +8 up or from −8 down.
Assay [2] can be described thus: small-molecule binders of probe aLefty1, primary screen, biochemical, small-molecule microarray, 635/667 nm fluorescence (AID 1153).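 Also: score merges spot fluorescence with signal-to-noise ratio from the scanned slide images.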 The conditions noted are these: higher = more signal.
A short description of assay [3]: PSAC antagonists in infected red cells, primary screen, cell-based, P. falciparum Indochina, OD700, 1 h (AID 1154). The conditions noted are these: P. falciparum Indochina infected RBC osmotic lysis, higher = more signal, called active from +8 up or from −8 down.
The nature of assay [4]: PSAC antagonists in infected red cells, primary screen, cell-based, P. falciparum Indochina, OD700, 2 h (AID 1155).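 Also: lysis reports solute entry through the parasite surface anion channel PSAC; channel blockers reduce lysis of infected cells.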 The conditions noted are these: P. falciparum Indochina infected erythrocytes, osmotic lysis OD700; higher = more signal, called active from +8 up or from −8 down.
Assay [5] is described as follows: osmotic lysis modulators in infected erythrocytes, primary screen, PSAC antagonist project, cell-based, P. falciparum Indochina, OD700, 3 h (AID 1156). Particulars: higher = more signal, called active from +8 up or from −8 down.
A short description of assay [6]: PSAC antagonists in infected red cells, primary screen, cell-based, P. falciparum Indochina, OD700, 18 h (AID 1157). Particulars: P. falciparum Indochina infected erythrocytes, osmotic lysis OD700, 18 h; higher = more signal, called active from +8 up or from −8 down.
Assay [7] is described as follows: modulators of S6 phosphorylation in cells, primary screen, cell-based, A549, cytoblot, luminescence, serum-stimulated (AID 1158).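 Also: serum-stimulated A549 lung adenocarcinoma cells; signal is phosphorylated S6 detected by cytoblot immunostaining with HRP secondary.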 The conditions noted are these: A549 phospho-S6 cytoblot, 5 h, higher = more signal.
The target of assay [8] is NADPH oxidase 2 (Homo sapiens) (UniProt P04839). Briefly: NOX2-dependent H2O2 signal modulators, primary screen, NOX inhibitor project, cell-based, HEK293-NOX2, PMA-stimulated, Amplex Red fluorescence (AID 1159). Also: test concentration not given here. Particulars: 45 min, higher = more signal, called active from +8 up or from −8 down.
Assay [9] has as its target NADPH oxidase 4 (Homo sapiens) (UniProt Q9NPH5). Put plainly: NOX4-dependent H2O2 signal modulators, primary screen, NOX inhibitor project, cell-based, HEK293-NOX4, tetracycline-induced, Amplex Red fluorescence (AID 1160). Particulars: 45 min, higher = more signal, called active from +8 up or from −8 down.
Assay [10] deals with NADPH oxidase 5 (Homo sapiens) (UniProt Q96PH1). Put plainly: NOX5-dependent H2O2 signal modulators, primary screen, NOX inhibitor project, cell-based, HEK293-NOX5, Amplex Red fluorescence (AID 1161). The conditions noted are these: HEK293-NOX5, ionomycin, 45 min, higher = more signal.
Chain of NADPH oxidase 5 (Homo sapiens) (Q96PH1 whole entry, looked up): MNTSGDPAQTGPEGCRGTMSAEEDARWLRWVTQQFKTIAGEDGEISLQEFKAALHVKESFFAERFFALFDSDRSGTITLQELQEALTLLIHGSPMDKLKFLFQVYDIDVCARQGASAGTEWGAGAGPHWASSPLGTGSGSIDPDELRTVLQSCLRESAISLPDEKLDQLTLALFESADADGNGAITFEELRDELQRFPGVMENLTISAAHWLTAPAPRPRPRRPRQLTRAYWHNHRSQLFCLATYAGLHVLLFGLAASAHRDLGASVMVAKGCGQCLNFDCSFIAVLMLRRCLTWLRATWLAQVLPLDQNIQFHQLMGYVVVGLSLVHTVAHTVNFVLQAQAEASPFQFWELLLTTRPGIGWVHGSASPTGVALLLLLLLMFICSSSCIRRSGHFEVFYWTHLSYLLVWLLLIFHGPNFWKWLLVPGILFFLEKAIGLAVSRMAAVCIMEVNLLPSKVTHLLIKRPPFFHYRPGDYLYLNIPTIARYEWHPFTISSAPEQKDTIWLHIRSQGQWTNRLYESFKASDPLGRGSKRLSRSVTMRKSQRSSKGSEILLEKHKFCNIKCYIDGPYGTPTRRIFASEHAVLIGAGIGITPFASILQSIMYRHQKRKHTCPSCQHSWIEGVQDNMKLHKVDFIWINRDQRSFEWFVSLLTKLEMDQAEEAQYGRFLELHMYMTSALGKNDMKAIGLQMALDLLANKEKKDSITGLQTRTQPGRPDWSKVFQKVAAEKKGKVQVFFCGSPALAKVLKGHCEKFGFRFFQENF

Chain of NADPH oxidase 2 (Homo sapiens) (P04839 whole entry, looked up): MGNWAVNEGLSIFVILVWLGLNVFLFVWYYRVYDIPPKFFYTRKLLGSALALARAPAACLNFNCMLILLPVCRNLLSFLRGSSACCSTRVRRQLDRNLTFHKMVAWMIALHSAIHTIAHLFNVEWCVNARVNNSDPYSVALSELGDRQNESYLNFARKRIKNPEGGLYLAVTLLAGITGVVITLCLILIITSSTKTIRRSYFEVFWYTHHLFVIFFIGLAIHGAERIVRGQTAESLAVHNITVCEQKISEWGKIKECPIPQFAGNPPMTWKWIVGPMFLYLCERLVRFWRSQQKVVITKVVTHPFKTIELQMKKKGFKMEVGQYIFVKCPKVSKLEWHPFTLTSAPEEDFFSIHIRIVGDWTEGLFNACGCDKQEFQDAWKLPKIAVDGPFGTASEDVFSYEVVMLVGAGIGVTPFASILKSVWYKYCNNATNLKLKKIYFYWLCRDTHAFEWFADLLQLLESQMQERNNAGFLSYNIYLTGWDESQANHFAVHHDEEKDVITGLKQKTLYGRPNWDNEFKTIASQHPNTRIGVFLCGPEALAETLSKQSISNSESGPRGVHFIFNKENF
Chain of NADPH oxidase 4 (Homo sapiens) (Q9NPH5 whole entry, looked up): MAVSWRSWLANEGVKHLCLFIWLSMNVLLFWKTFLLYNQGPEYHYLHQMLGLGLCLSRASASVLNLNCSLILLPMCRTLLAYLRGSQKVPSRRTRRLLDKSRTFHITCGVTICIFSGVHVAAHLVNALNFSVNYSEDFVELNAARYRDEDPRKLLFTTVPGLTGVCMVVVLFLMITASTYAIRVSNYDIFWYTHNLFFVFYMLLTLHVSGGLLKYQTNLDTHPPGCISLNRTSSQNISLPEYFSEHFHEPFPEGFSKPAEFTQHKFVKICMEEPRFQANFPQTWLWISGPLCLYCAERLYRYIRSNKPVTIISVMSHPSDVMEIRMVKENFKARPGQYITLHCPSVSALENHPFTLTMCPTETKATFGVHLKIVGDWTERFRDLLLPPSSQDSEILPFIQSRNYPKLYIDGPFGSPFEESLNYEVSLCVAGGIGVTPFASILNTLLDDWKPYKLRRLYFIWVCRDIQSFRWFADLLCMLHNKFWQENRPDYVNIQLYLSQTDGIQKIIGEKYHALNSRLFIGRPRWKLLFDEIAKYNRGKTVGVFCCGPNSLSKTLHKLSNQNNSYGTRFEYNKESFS

On to `Cc1ccc(N2C(=O)c3ccccc3[C@](C)(C(=O)NC(C)C)[C@@H]2c2ccc(CO)cc2)nc1`, for which the z-score in assay [1] is 1.07 (inactive); in assay [3], 0.641 (inactive); in [4], 0.414 (inactive); in assay [5], 0.18 (inactive); in assay [6] it was 0.232 (inactive); in assay [7] it was 0.274. Further, the z-score was 0.358 (inactive) in assay [8], -0.357 (inactive) in [9] and -0.363 in assay [10]. Besides, the composite z-score in assay [2] was -0.275.

Regarding `CN(C)CCCC[C@@H]1NC(=O)[C@H]2C[C@@H](C(=O)NCCCCCCNC(=O)CS)[C@@H](c3ccc(O)cc3)N2C1=O`, the z-score in [1] was 0.446 (inactive); in [3] it was 2.46 (inactive); in assay [4], 0.374 (inactive); in assay [5], 1.84 (inactive); in [6] it was 0.178 (inactive); in [7] it was 0.469. Also, the z-score is 1.35 (inactive) in [8], 1.78 (inactive) in assay [9] and 1.52 in [10]. Moreover, the composite z-score in assay [2] was found to be 0.0048.

For the molecule `C=C(C(=O)CC[C@H](OC(=O)c1cccnc1)c1ccc(OCCO)cc1)C(C)C`, the z-score in assay [1] is -0.903 (inactive); in [3], 23.1 (active); in assay [4] it was 5.33 (inactive); in assay [5] it was 1.01 (inactive); in assay [6], 1.24 (inactive); in [7], 0.136. Besides, the z-score in assay [8] was -0.427 (inactive); in assay [9], 0.525 (inactive); in [10], -1.85. Besides, the composite z-score in assay [2] worked out at 0.282.

For the molecule `COCC(=C=CC[C@@H](O)c1ccccc1OCCO)C[C@@H](O)COCc1ccccc1`, the z-score in [1] is 2.01 (inactive); in [3], 6.15 (inactive); in [4], -0.29 (inactive); in [5], 0.66 (inactive); in [6] it was -1.22 (inactive); in assay [7] it was 0.719. For the same molecule, the results for the z-score in [8], in [9] and in assay [10] were 0.547 (inactive), 1.31 (inactive) and -1.66, respectively. This molecule registered a composite z-score in [2] of 0.455.

Regarding `Cc1ccc(S[C@]2(C(=O)O)CC(=O)N(C3CCCCC3)[C@@H]2c2ccc(CO)cc2)cc1`, the z-score in [1] was 0.858 (inactive); in [3] it was 2.06 (inactive); in assay [4], 0.0744 (inactive); in assay [5] it was 0.854 (inactive); in [6], 0.0854 (inactive); in assay [7], -0.158. Further, the z-score in [8] was 1.09 (inactive); in assay [9], 0.585 (inactive); in assay [10], 0.763. Besides, the composite z-score in [2] was -0.672.

For the molecule `COc1ccc([Si](C)(C)[C@@H]2[C@@H](CC(=O)N(CCO)Cc3ccccc3)O[C@]3(C(=O)N(Cc4ccc(N5CCOC5=O)cc4)c4ccccc43)[C@H]2C)cc1`, the z-score is -1.02 (inactive) in assay [1]; 8.87 (active) in [3]; 1.62 (inactive) in assay [4]; -0.248 (inactive) in assay [5]; 0.821 (inactive) in [6]; -0.16 in assay [7]. The z-score was 0.566 (inactive) in assay [8], 1.18 (inactive) in assay [9] and 3.4 in assay [10]. This molecule showed a composite z-score in assay [2] of -0.0891.

Consider `COc1cccc(C[C@H]2C[C@@H](CO[Si](C(C)C)(C(C)C)C(C)C)N3C(=O)[C@]4(C(C)=O)O[C@]23[C@H]2C(=O)N(C)C(=O)[C@H]24)c1`, for which the z-score is -1.09 (inactive) in assay [1]; 4.02 (inactive) in assay [3]; 0.867 (inactive) in assay [4]; -0.382 (inactive) in assay [5]; 0.702 (inactive) in assay [6]; -0.267 in assay [7]. For the same molecule, the z-score in assay [8] was 0.083 (inactive); in assay [9], 0.451 (inactive); in [10] it was 0.146. For the same molecule, the composite z-score in assay [2] is -0.0713.

Regarding `Cc1cc(C)c(C(O)C2C=CC3C(=O)N(c4ccccc4)C(=O)C3N2Nc2ccccc2)c(C)c1` (stereo not given), the z-score in assay [1] is -0.687 (inactive); in [3] it was 1.72 (inactive); in assay [4] it was 1.23 (inactive); in assay [5], 0.244 (inactive); in assay [6], 1.44 (inactive); in assay [7], -0.824. Moreover, the z-score was -1.56 (inactive) in [8], -3.06 (inactive) in [9] and -3.17 in assay [10]. Besides, the composite z-score in assay [2] amounted to 0.157.

`CN1C(=O)C2C=CC(C(O)c3cccc4ccccc34)N(NC(=O)OC(C)(C)C)C2C1=O` (stereo not given): the z-score was -0.622 (inactive) in assay [1]; 1.15 (inactive) in assay [3]; 0.564 (inactive) in [4]; 0.0094 (inactive) in assay [5]; 0.877 (inactive) in [6]; -1.22 in [7]. Besides, the figures for the z-score in assay [8], in [9] and in assay [10] were -0.492 (inactive), -3.85 (inactive) and 0.409, respectively. Also, in assay [2], the composite z-score amounted to 0.966.

In the case of `COc1ccccc1CN1C(=O)c2ccccc2[C@@]2(Cc3ccccc3N(C3CC3)C2=O)[C@@H]1c1ccc(CO)cc1`, the z-score was -0.685 (inactive) in [1]; 0.162 (inactive) in assay [3]; -0.0183 (inactive) in assay [4]; -0.108 (inactive) in [5]; 0.23 (inactive) in [6]; -0.243 in [7]. Besides, the z-score in assay [8] is -0.161 (inactive); in [9] it was 0.394 (inactive); in assay [10], 1.04. This molecule also had a composite z-score in [2] of -0.235.

`O=C1N(CCS(=O)(=O)c2ccccc2)Cc2ccccc2C[C@@]12COC(c1ccc(OCCCO)cc1)=N2`: the z-score is -2.34 (inactive) in assay [1]; 25.9 (active) in assay [3]; 15.1 (active) in [4]; 4.23 (inactive) in assay [5]; 2.14 (inactive) in assay [6]; -0.0579 in assay [7]. Further, the z-score in assay [8] is -5.26 (inactive); in assay [9] it was -0.159 (inactive); in [10], -3.16. In addition, the composite z-score in [2] worked out at 0.153.
